The panel holds about 83,000 compounds, 20% with a hit somewhere; the sample as a whole holds those more often.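 The endpoint reported here, percent growth, reads 100 for growth as untreated, 0 for no net growth and -100 for all cells dead.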 Activity calls are given as the source filed them.
What follows are molecules tested on HT29 colon (assay: NCI-60 one-dose screen, 48 h (100 = growth as untreated, 0 = no growth, -100 = all killed)). Conditions: 10 µM unless noted.
Description: Growth inhibition of the HT29 human tumor cell line is measured as a screen for anti-cancer activity. Cells are grown in 96 well plates and exposed to the test compound for 48 hours. Compounds are tested at a single concentration, which is 10^-5 M for most compounds. The reported endpoint is percent growth (GI% or GIPRCNT), where numbers from 0 - 100% represent growth inhibition, and numbers from -100% - 0 represent cell death. For example, a value of 40 represents 60% growth inhibition. A value of 0 means no net growth occurred over the course of the experiment. A value of -40 indicates 40% of cells at the beginning of the experiment died by the end of the experiment. A value of -100 means all cells are dead at the end of the experiment.
NCI-60 Human Tumor Cell Lines Screen was performed using the standard one-dose NCI protocol, which is described in more detail at https://dtp.cancer.gov/discovery_development/nci-60/default.htm.
Compounds with GIPRCNT values below 10 were considered active. Activity score was based on GIPRCNT using the following formula: […]
Score is 0 for GIPRCNT values of 100 or above, 50 for GIPRCNT values of 0, and 100 for GIPRCNT values of -100.

SMILES | growth
CCCCN(CCCC)CCC(C)(O)c1cc2ccccc2c2ccccc12 (stereo not given) | 39.7% (inactive)
COc1cc(NC(N)=NCC(C)(C)COc2ccc(C(F)(F)F)cc2)cnc1C#N | 26.9% (inactive)
COc1ccc(N(Cc2cc(OC)c(OC)c(OC)c2)C2OC(=O)c3ccccc32)cc1 (stereo not given) | 5.34% (active)
COc1cccc(/C=C\C(=O)c2ccccc2)c1 | 73.4% (inactive)
NC(CC(=O)O)C(=O)OCc1ccccc1 (stereo not given) | 115% (inactive)
N#Cc1c(N)nc(N)nc1Nc1ccc(Br)cc1 | 93.9% (inactive)
O=C1c2cc3c(cc2-c2c1c1cc(F)c(F)cc1c(=O)n2C[C@H](O)CO)OCO3 | 0.994% (active)
Oc1c(Cl)cc(Cl)cc1CNc1nccnn1 | 105% (inactive)
CNc1cc2nc3cc(NC)c(C)cc3cc2cc1C | 10% (inactive)
Nc1nc2c(c3ncccc13)C(c1cccc(Br)c1)Cc1ncccc1-2 (stereo not given) | 0.652% (active)
CCN(CC)CC(O)c1cc(-c2ccc(Cl)cc2)nc2c(C)c(Cl)ccc12 (stereo not given) | -100% (active)
CCCCOc1ccc(NC(=O)n2nc(NC(C)=O)c3cc(NC(C)=O)ccc32)cc1 | 85.5% (inactive)
COCCOC(=O)C1=C(C)NC(=S)NC1c1ccc2c(c1)OCO2 (stereo not given) | 96.7% (inactive)
COc1cccc(NC(=O)c2sc3nc4c(cc3c2N)CN(Cc2ccccc2)CC4)c1 | 44.5% (inactive)
CC1(C)OCC2OC3(C(=O)O)OC(C)(C)OC3C2O1 (stereo not given) | 108% (inactive)
COc1cc(OC)c(/C=C/S(=O)(=O)Cc2ccc(OC)c(N)n2)c(OC)c1 | -9.76% (active)
COc1cnc2c(c1)C(=O)c1c-2n(CCCN2CCNCC2)c(=O)c2cc([N+](=O)[O-])ccc12 | -80% (active)
CCN(C(=O)CN1CCN(c2cc3c(cc2F)c(=O)c(C(=O)O)cn3C2CC2)CC1)c1nc(-c2ccc(OC)cc2)cs1 | 7.28% (active)
C=C1CC2(OC1=O)C(=O)N(CCCCCCCN1C(=O)C3(CC(=C)C(=O)O3)c3ccccc31)c1ccccc12 (stereo not given) | -17.4% (active)
CC(=O)O[C@H]1CC[C@]2(C)[C@H]3CC[C@@H]4[C@H]5[C@H](C(C)C)CC[C@]5(C(=O)OCC(CO)(CO)N=C(N)N)CC[C@@]4(C)[C@]3(C)CC[C@H]2C1(C)C | -69% (active)

SMILES | growth
CN(C)CC(=O)Nc1ccc(Cn2nnc3c2C(=O)c2nnn(Cc4ccc(NC(=O)CN(C)C)cc4)c2C3=O)cc1 | -52.5% (active)
CCOC(=O)c1cnc2ccc(OC)cc2c1Nc1cccc(S(=O)(=O)NC)c1 | 112% (inactive)
COc1ccc(/C=C/C(=O)c2ccc(NC(=O)c3cc4cc5ccccc5nc4s3)cc2)cc1OC | 101% (inactive)
O=C(COCc1c(-c2ccccc2)no[n+]1[O-])Nc1ccc(C(=O)/C=C/c2ccc3c(c2)OCO3)cc1 | 132% (inactive)
O=c1c(/C=C/c2ccco2)nnc(SCCN2CCOCC2)n1/N=C/c1ccc([N+](=O)[O-])cc1 | 106% (inactive)
CNCc1cccc2c1OCCOCCOCCN(C)S(=O)(=O)c1ccc(cc1)-c1cnc(N)c(n1)C(=O)N2 | 13.2% (inactive)
COc1ccc(-c2cc(-c3cccnc3)nc3sc4c(=O)n(-c5ccc(C)cc5)nnc4c23)cc1OC | 105% (inactive)
CCCCCCCCCCNC(=O)CCl | 84.2% (inactive)
COc1ccc(-c2cc(/C=C3\C(=O)Nc4ccc(Cl)cc43)[nH]n2)cc1 | 11.5% (inactive)
O=C(NCc1cccc(C(F)(F)F)c1)[C@H](CCC(=O)N1CCN(C2CCCCC2)CC1)N1C(=O)[C@@H](N2C(=O)OC[C@@H]2c2ccccc2)[C@H]1/C(Cl)=C/c1ccccc1 | 2.23% (active)
CS(=O)(CCCCN=C=S)=NC(=O)c1c(F)c(F)c(F)c(F)c1F (stereo not given) | 90.2% (inactive)
COc1ccccc1/C=C(/C(=O)c1ccccc1)c1ccccc1 | 110% (inactive)
O=C(O)c1c([N+](=O)[O-])cnc2ccccc12 | 107% (inactive)
Cc1ccccc1CCO | 76.4% (inactive)
Cc1ccc(N)cc1F | 110% (inactive)
COc1cc2cc(COc3nccc(-c4ccc(Cl)cc4)n3)c(=O)[nH]c2cc1OC | -7.34% (active)
COc1nc2c(cc1S(=O)(=O)c1ccccc1)CCc1c-2cnn1-c1ccc(Cl)cc1 | 89.3% (inactive)
CCCCN(CCCC)Cc1c(C)[nH]c2cc(OC)ccc2c1=O | 93.9% (inactive)
Cn1cc(-c2nc(-c3c[nH]c4ccccc34)cs2)c2cccnc21 | 7.8% (active)
Nc1nc2c(c3ncccc13)C(c1ccc(Cl)c(Cl)c1)Cc1ncccc1-2 (stereo not given) | 6.39% (active)

From PubChem BioAssay (NCI)
